Source: PubChem BioAssay AID463173 (ICCB-Longwood Screening Facility, Harvard Medical School, 2010)
Out of some 52,000 compounds screened, about 4,300 (8.3%) were called active. Rule as the data show it: active = survival mostly below about 52% (no sharp cut-off); inactive = mostly above about 56%. Only a selection was taken, and actives are over-represented in it overall.

What follows are compounds tested on DeltatarO mutant (assay: S. aureus survival, RN4220 and DeltatarO strains – OD600, teichoic acid synthesis inhibitors, primary screen (AID 463173)). Conditions: S. aureus RN4220 wild type/DeltatarO growth, OD600, 18 h, hits give low values, screened at 18.75 µg/mL (by protocol).

Compound	survival
CCN(CCN(C)C)C(=O)Cn1ncc2c([nH]c3ccc(C)cc32)c1=O	88% (inactive)
Cc1cccc2c1-c1sc(C(=O)NCc3ccccc3Cl)cc1CO2	55% (inactive)
COc1ccc(CC(=O)N2CC(=O)Nc3ccc(Br)cc3C2c2ccc(F)cc2)cc1 (stereo not given)	30% (active)
Cc1nc2c(C(=O)NCCc3ccc(Cl)cc3)cnn2c(C)c1Cc1c(F)cccc1Cl	75% (inactive)
CCC(C)NC(=O)CSc1c2c(nc3cc(Cl)ccc13)CCCC2 (stereo not given)	82% (inactive)
COc1ccc(NC(=O)CNC(=O)Cn2c(C)cc3ccccc3c2=O)c(OC)c1	62% (inactive)
CC1CCN(S(=O)(=O)c2ccc3c(ccn3CC(=O)NCc3ccc(N(C)C)cc3)c2)CC1	77% (inactive)
COc1ccc(CCNC(=O)CCCn2c(=O)c3ccccc3n(Cc3ccccc3C)c2=O)cc1OC	85% (inactive)
COc1ccc(C(=O)N(Cc2ccc(N(C)C)cc2)CC2CCCO2)cc1 (stereo not given)	63% (inactive)
Cn1c(=O)c2c(-c3ccc(Cl)cc3)n(CCc3ccccc3)cc2n(C)c1=O	93% (inactive)
Cc1ccc(-c2nc3ncccc3o2)cc1NC(=O)c1ccccc1Br	53% (inactive)
O=C(Nc1cccc(C(=O)OCc2cc(=O)n3nc(C4CC4)sc3n2)c1)c1ccccc1	6% (active)
COc1cc(-c2nnc(SCC(=O)Oc3ccccc3Cl)o2)cc(OC)c1OC	84% (inactive)
Cc1ccc(-n2nc(C)c3c(C(=O)Nc4ccccc4C(F)(F)F)cc(C)nc32)cc1	95% (inactive)
CC(C)NS(=O)(=O)c1ccc(OCC(=O)N2CCN(c3cccc(Cl)c3)CC2)cc1	95% (inactive)
O=C1CCSC2(C(=O)N(Cc3ccc(F)cc3)c3ccccc32)N1c1ccc(F)c(F)c1 (stereo not given)	83% (inactive)
CCN1CCN(C(=O)c2ccc3c(c2)N(Cc2ccccc2)C(=O)c2ccccc2S3(=O)=O)CC1	129% (inactive)
CCOC(=O)Cn1nc(-c2ccccc2)c2cnc3ccc(OCC)cc3c21	109% (inactive)
O=C(C1CCCCC1)N(Cc1cccnc1)c1nc2c(F)cc(F)cc2s1	88% (inactive)
CCCN(CCC)C(=O)CSc1nc2ccccc2c(=O)n1Cc1ccco1	83% (inactive)

Compound	survival
Cc1ccc(Nc2c(-c3ccc(Br)o3)nc3ccccn23)cc1	112% (inactive)
CCN1C(=O)C2(c3ccccc31)c1c(oc3ccc(C)cc3c1=O)C(=O)N2CCCOC(C)C (stereo not given)	49% (inactive)
NC(=O)CN1CCN(Cc2ccc3c(c2)OCO3)CC1	76% (inactive)
COc1ccc(Cl)cc1NC(=O)CN(C)S(=O)(=O)c1ccc2c(c1)CCCN2C(C)=O	78% (inactive)
COc1ccc(-c2nn(C)c3sc(C(=O)N4CCN(c5cccc(C)c5C)CC4)cc23)cc1OC	75% (inactive)
Cc1ccc(C(=O)Nc2nc(-c3nnn(-c4cccc(Cl)c4C)c3C)ns2)cc1C	124% (inactive)
Cc1c(NC(=O)c2cc(-c3ccc(Cl)cc3)on2)c(=O)n(-c2ccccc2)n1C	121% (inactive)
Cc1ccc(OCC(=O)Nc2ccc3nc(SCC(=O)Nc4ccc(C)cc4C)sc3c2)cc1	73% (inactive)
COc1ccc(-c2nc3ccccc3s2)cc1NC(=O)c1cccc([N+](=O)[O-])c1C	38% (active)
CCN(c1ccc(Cl)cc1)S(=O)(=O)c1nnc(NC(=O)C2CCCCC2)s1	74% (inactive)
CC(C)c1ccc(NC(=O)CSc2ncnc3c2sc2ccccc23)cc1	70% (inactive)
COc1ccc2c(c1)c1c(c(=O)n(CCc3ccccc3)c(=O)n1Cc1ccccc1)n2C	90% (inactive)
CC1CCN(c2oc(-c3cccs3)nc2S(=O)(=O)c2ccccc2)CC1	35% (active)
COc1ccc(-c2nc(SCC(=O)NC3CCCC3)c(-c3ccc(C)cc3)[nH]2)cc1OC	57% (inactive)
COc1cc(OC)cc(C(=O)NCC(c2cccs2)S(=O)(=O)c2ccc(F)c(C)c2)c1 (stereo not given)	100% (inactive)
Cc1cccc(NC(=O)C2CCCN(S(=O)(=O)c3cccc4nonc34)C2)c1C (stereo not given)	119% (inactive)
COC(=O)c1ccc(Cn2nc(-c3ccc(C)c(C)c3)ccc2=O)cc1	67% (inactive)
COc1ccc(Cc2nc3ccccc3n2Cc2ccccc2C)cc1	-3% (active)
C#CCn1c(O)c(N=NC(=O)c2ccccc2-n2cccc2)c2ccccc21	60% (inactive)
OCCN(CCO)c1ncnc2c1cnn2-c1ccc(F)cc1	6% (active)

Compound	survival
Cn1c(/C(C#N)=C/c2ccc(C(F)(F)F)cc2)nc2ccccc21	103% (inactive)
CCOc1ccc(N2CC(c3nc4ccccc4n3CCOc3ccccc3)CC2=O)cc1 (stereo not given)	33% (active)
Cc1cc2nc(-c3ccc(Br)cc3)cc(C(F)(F)F)n2n1	37% (active)
CC(NC(=O)C1CCN(c2nc3ccccc3nc2C(F)(F)F)CC1)c1ccccc1 (stereo not given)	37% (active)
COc1ccc(NC(=O)NC2COc3ccccc3C2)cc1Cl (stereo not given)	57% (inactive)
Cc1cc(C(C)(C)C)oc1C(=O)N(CC(=O)NC1CCCC1)c1ccc(F)cc1	77% (inactive)
CC(C)c1ccc(CNc2nc(-c3ccco3)nn2C(=O)c2ccc([N+](=O)[O-])cc2)cc1	79% (inactive)
O=c1c2sc3ccccc3c2n(Cc2ccc(F)cc2)c(=O)n1Cc1ccco1	79% (inactive)
Cc1ccc2c(C)c(C(=O)N(Cc3ccc(N(C)C)cc3)Cc3ccco3)oc2c1C	87% (inactive)
Cc1ccc(-c2n[nH]c3c2C(c2cccc(O)c2)N(c2ccc(C(=O)O)cc2)C3=O)cc1 (stereo not given)	86% (inactive)
CCCN(CCC)C(=O)CSc1nc2sc3c(c2c(=O)n1-c1ccccc1)CCN(C(C)=O)C3	178% (inactive)
COc1ccc(C(=O)Nc2nc3c(s2)Cc2c(Br)ccc(OC)c2-3)cc1OC	36% (active)
Cc1ccc(NC(=O)Cn2cc3c(n2)CCCC3)cc1Cl	87% (inactive)
COc1ccc2c(c1)c1c(c(=O)n(CCc3ccccc3)c(=O)n1Cc1cccc(F)c1)n2C	67% (inactive)
O=c1c2sc3ccccc3c2n(Cc2ccc(Cl)cc2)c(=O)n1Cc1ccco1	83% (inactive)
COc1cc(-c2nc3n(n2)C(c2ccc(F)cc2)C(C(N)=O)=C(C)N3)cc(OC)c1OC (stereo not given)	91% (inactive)
COc1cc(NC(=O)c2cc(-c3ccc(Cl)c(Cl)c3)on2)cc(OC)c1OC	111% (inactive)
O=C(COCc1cc(-c2cccs2)on1)N1CCN(c2cccc(Cl)c2)CC1	37% (active)
CCNC1CC(=O)N(c2ccc(C(=O)OCC)cc2)C1=O (stereo not given)	112% (inactive)
CCSc1nnc(C2CCCN(C(=O)NCc3ccccc3)C2)n1C (stereo not given)	84% (inactive)
